Results filed as inconclusive are left out. Active and inactive are the calls of the source. Calls come from the whole dose curve; as a rule, active = well fitted cell-killing curve with a large enough effect in the repeat runs; inconclusive = weak or mixed curves, or effect the other way; inactive = flat fitted curve, though single readings scatter.

This passage reports Potency results from PubChem BioAssay (Tox21).

Experiment [1] is described as follows: cAMP Responsive Elements (CRE) small molecule antagonists, cell-based qHTS assay: qHTS cell viability counter screen (AID 2060913). Note: nearly all actives have a fitted effect of over 40% in size. As to conditions: CRE-bla HEK293T viability, CellTiter-Glo luminescence, 5 h; series mostly up to 92.4 µM. In a few lines: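 CRE-bla HEK293T cells were seeded in assay medium with 10% dialyzed FBS, incubated 18 hrs at 37 C, then exposed to compounds plus 0.25 uM final NKH477 for 3 hrs. Viability was read by CellTiter-Glo luminescence after 30 min, in the same wells.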

Experiment [2] can be described thus: cAMP Responsive Elements (CRE) small molecule agonists, cell-based qHTS assay: qHTS cell viability counter screen (AID 2060914). Note: nearly all actives have a fitted effect of over 50% in size. Conditions: CRE-bla HEK293T viability, CellTiter-Glo luminescence, 5 h; series mostly up to 92.4 µM. The method in brief: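 In the same wells as the reporter read, viability of CRE-bla HEK 293T cells was quantified by CellTiter-Glo luminescence after a 3 h compound exposure.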
Potency is the fitted concentration of half-maximal effect.

Regarding `Clc1cnc(Oc2ccc(Oc3ncc(Cl)cc3Cl)cc2)c(Cl)c1`, the Potency entry in experiment [1] and in experiment [2] was “inactive” each time.
`CCOC(=O)C1(c2ccccc2)CCN(CCC(C#N)(c2ccccc2)c2ccccc2)CC1`: the Potency entry in experiment [1] and in experiment [2] was “inactive” throughout.
In the case of `CC(C)NCC(O)c1ccccc1Cl` (centres undefined), the Potency result in experiment [1] and in experiment [2] was “inactive” each time.
As for `O=C(Nc1ccc2[nH]ccc2c1)c1cc2cc(F)ccc2n1Cc1cccc(F)c1`, the Potency entry in experiment [1] and in experiment [2] was “inactive” each time.
On to `O=C(CCN1CC1)OCC(CO)(COC(=O)CCN1CC1)COC(=O)CCN1CC1`, for which the Potency result in experiment [1] and in experiment [2] was “inactive” in each case.
Regarding `ClC(Cl)=C(Cl)Cl`, the Potency result in experiment [1] and in experiment [2] was “inactive” each time.
Regarding `ClC(Cl)Br`, the Potency result in experiment [1] and in experiment [2] was “inactive” throughout.
With `O=P(O)(Oc1ccccc1)Oc1ccccc1`, the Potency result in experiment [1] and in experiment [2] was “inactive” throughout.
On to `CCOCn1c(-c2ccc(Cl)cc2)c(C#N)c(Br)c1C(F)(F)F`, for which the Potency result in experiment [1] and in experiment [2] was “inactive” each time.
For the molecule `CCOc1cc(OP(=S)(OC)OC)nc(CC)n1`, the Potency entry in experiment [1] and in experiment [2] was “inactive” throughout.
Turning to `C[N+]1(C)CCCCC1`, the Potency entry in experiment [1] and in experiment [2] was “inactive” each time.
Take `S=C(SSC(=S)N1CCCCC1)N1CCCCC1`: the Potency result in experiment [1] and in experiment [2] was “inactive” each time.
As for `CCS(=O)(=O)CCSP(=O)(OC)OC`, the Potency result in experiment [1] and in experiment [2] was “inactive” in each case.
For `Cc1cccc(C)c1N`, the Potency result in experiment [1] and in experiment [2] was “inactive” each time.
`CCCCc1c(C)nc(NCC)[nH]c1=O`: the Potency result in experiment [1] and in experiment [2] was “inactive” each time.
With `NNC(N)=S`, the Potency entry in experiment [1] and in experiment [2] was “inactive” each time.
Take `OCCCBr`: the Potency result in experiment [1] and in experiment [2] was “inactive” throughout.
Regarding `CCCCN(N=O)C(=N)N[N+](=O)[O-]`, the Potency result in experiment [1] and in experiment [2] was “inactive” in each case.
As for `COc1nc(NC(C)C)nc(NC(C)C)n1`, the Potency result in experiment [1] and in experiment [2] was “inactive” throughout.
In the case of `O=C(N/N=C/c1ccc([N+](=O)[O-])o1)c1cc([N+](=O)[O-])cc([N+](=O)[O-])c1O`, the Potency result in experiment [1] and in experiment [2] was “inactive” throughout.
With `CCOC(=O)C(Cl)C(C)=O` (centres undefined), the Potency result in experiment [1] and in experiment [2] was “inactive” throughout.
As for `CCCN(CCC)c1c([N+](=O)[O-])cc(C(F)(F)F)cc1[N+](=O)[O-]`, the Potency result in experiment [1] and in experiment [2] was “inactive” throughout.
Consider `CCN(CC)CCOC(=O)C(O)(c1ccccc1)c1ccccc1`, for which the Potency result in experiment [1] and in experiment [2] was “inactive” in each case.
As to `CC(C)C(Br)C(=O)NC(N)=O` (centres undefined), the Potency result in experiment [1] and in experiment [2] was “inactive” throughout.
As for `COP(N)(=O)SC` (centres undefined), the Potency entry in experiment [1] and in experiment [2] was “inactive” in each case.
`CC1CCC(=O)O1` (centres undefined): the Potency entry in experiment [1] and in experiment [2] was “inactive” each time.
As to `CC(C)N1C(=O)c2ccccc2NS1(=O)=O`, the Potency entry in experiment [1] and in experiment [2] was “inactive” in each case.
As to `CSC(C)(C)/C=N/O`, the Potency result in experiment [1] and in experiment [2] was “inactive” in each case.
As to `Cc1ccc2cc(C)ccc2c1`, the Potency result in experiment [1] and in experiment [2] was “inactive” in each case.
Regarding `O=P(O)(O)CCCl`, the Potency result in experiment [1] and in experiment [2] was “inactive” in each case.
`COC(=O)c1ccccc1C(=O)OC`: the Potency result in experiment [1] and in experiment [2] was “inactive” each time.
Regarding `CC(C)(C#N)C(C)(C)C#N`, the Potency result in experiment [1] and in experiment [2] was “inactive” throughout.
As for `Nc1ccncc1`, the Potency result in experiment [1] and in experiment [2] was “inactive” each time.
Turning to `C[C@@H]1CC[C@H]2[C@@H](C)C(=O)O[C@@H]3O[C@@]4(C)CC[C@@H]1[C@]32OO4`, the Potency result in experiment [1] and in experiment [2] was “inactive” throughout.
Consider `O=NN1CCCC1`, for which the Potency entry in experiment [1] and in experiment [2] was “inactive” throughout.
Turning to `COP(=S)(OC)Oc1ccc(S(N)(=O)=O)cc1`, the Potency result in experiment [1] and in experiment [2] was “inactive” each time.
As for `CN(C)c1nc(=O)n(C2CCCCC2)c(=O)n1C`, the Potency result in experiment [1] and in experiment [2] was “inactive” throughout.
In the case of `O=C(O)COc1ccc(Cl)cc1Cl`, the Potency entry in experiment [1] and in experiment [2] was “inactive” throughout.
Turning to `Cc1ccccc1CCl`, the Potency entry in experiment [1] and in experiment [2] was “inactive” throughout.
On to `O=[N+]([O-])c1cc(C(F)(F)F)c(Cl)c([N+](=O)[O-])c1Nc1ncc(C(F)(F)F)cc1Cl`, for which the Potency in experiment [1] is 30.6 µM (active); in experiment [2], 77 µM (active).
In the case of `O=C1C(Cl)C(CCl)CN1c1cccc(C(F)(F)F)c1` (centres undefined), the Potency entry in experiment [1] and in experiment [2] was “inactive” each time.
For `N[C@@H](Cc1ccc(Oc2cc(I)c(O)c(I)c2)c(I)c1)C(=O)O`, the Potency result in experiment [1] and in experiment [2] was “inactive” throughout.
On to `C=C(C#N)CCC#N`, for which the Potency result in experiment [1] and in experiment [2] was “inactive” each time.
As for `CCN[C@H](C)Cc1cccc(C(F)(F)F)c1`, the Potency entry in experiment [1] and in experiment [2] was “inactive” throughout.
Take `N#Cc1c(Cl)c(Cl)c(Cl)c(C#N)c1Cl`: the Potency entry in experiment [1] and in experiment [2] was “inactive” throughout.
`CCCOC(=O)Cc1ccc(OCC(=O)N(CC)CC)c(OC)c1`: the Potency result in experiment [1] and in experiment [2] was “inactive” each time.
`[Cl-].[Cl-].[Sn+2]`: the Potency result in experiment [1] and in experiment [2] was “inactive” each time.
As to `C[C@H]1CCC[C@H](O)CCCCCc2cc(O)cc(O)c2C(=O)O1`, the Potency result in experiment [1] and in experiment [2] was “inactive” throughout.
With `CNC(=O)O/N=C(\C)SC`, the Potency result in experiment [1] and in experiment [2] was “inactive” each time.
Turning to `NCC(O)c1ccc(O)cc1` (centres undefined), the Potency entry in experiment [1] and in experiment [2] was “inactive” each time.
For `CS(=O)(=O)c1cc(C(F)(F)F)ccc1C(=O)c1cnoc1C1CC1`, the Potency entry in experiment [1] and in experiment [2] was “inactive” in each case.
On to `Cc1ccc(N)cc1Cl`, for which the Potency entry in experiment [1] and in experiment [2] was “inactive” throughout.
With `O=NN1CCNCC1`, the Potency result in experiment [1] and in experiment [2] was “inactive” throughout.
As to `C[C@]12CCC(=O)C(O)=C1CC[C@@H]1[C@@H]2CC[C@]2(C)C(=O)CC[C@@H]12`, the Potency result in experiment [1] and in experiment [2] was “inactive” in each case.
Take `O=c1[nH]c(=O)n(Cl)c(=O)n1Cl`: the Potency entry in experiment [1] and in experiment [2] was “inactive” each time.
`Nc1ccc2c(c1)Cc1ccccc1-2`: the Potency entry in experiment [1] and in experiment [2] was “inactive” each time.
In the case of `CC(C)c1cccc(C(C)C)c1O`, the Potency result in experiment [1] and in experiment [2] was “inactive” each time.
